Reference: PubChem BioAssay (NCI)
The panel holds about 83,000 compounds, 20% with a hit somewhere; the sample as a whole holds those more often.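 96-well plates, one dose, 48 hours. Percent growth reported; active if below 10.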 Calls of active or inactive are those of the source.

Columns and labels:
Test in all cases: NCI-60 one-dose screen, 48 h (100 = growth as untreated, 0 = no growth, -100 = all killed)
Settings in all cases: 10 µM unless noted
NCI-H23 lung = system: NCI-H23 lung
NCI-H226 lung = system: NCI-H226 lung
NCI-H322M lung = system: NCI-H322M lung
HOP-62 NSCLC = system: HOP-62 NSCLC
NCI-H460 lung = system: NCI-H460 lung
HOP-92 NSCLC = system: HOP-92 NSCLC
NCI-H522 lung = system: NCI-H522 lung
A549/ATCC NSCLC = system: A549/ATCC NSCLC
786-0 renal = system: 786-0 renal
COLO 205 colon = system: COLO 205 colon
DU-145 prostate = system: DU-145 prostate
K-562 leukemia = system: K-562 leukemia
MALME-3M melanoma = system: MALME-3M melanoma
MDA-MB-231 breast = system: MDA-MB-231 breast
RXF 393 renal = system: RXF 393 renal
SF-268 CNS = system: SF-268 CNS
SF-295 CNS = system: SF-295 CNS
SF-539 CNS = system: SF-539 CNS
UACC-257 melanoma = system: UACC-257 melanoma
M14 melanoma = system: M14 melanoma

Measured: growth

Cc1ccc(C(=O)N(CCCN)[C@@H](c2nc3cc(Cl)ccc3c(=O)n2Cc2ccccc2)C(C)C)cc1
inactive: NCI-H226 lung 22.6%
active: NCI-H23 lung 8.15% | NCI-H322M lung -9.48% | HOP-62 NSCLC -28% | NCI-H460 lung -72.4% | HOP-92 NSCLC -16.3% | NCI-H522 lung -45.9% | A549/ATCC NSCLC -40% | 786-0 renal -13.7% | COLO 205 colon -72.3% | DU-145 prostate 1.24% | K-562 leukemia -30.6% | MALME-3M melanoma -79% | MDA-MB-231 breast -75.7% | RXF 393 renal 6.94% | SF-268 CNS -21.8% | SF-295 CNS -60.4% | SF-539 CNS -75.2% | UACC-257 melanoma -56.6% | M14 melanoma -65.2%

O=C(Oc1ccc(CO[N+](=O)[O-])cc1)c1ccccc1
active: NCI-H23 lung -71.1% | NCI-H226 lung -96.5% | NCI-H322M lung -88.1% | HOP-62 NSCLC -86.5% | NCI-H460 lung -65.3% | HOP-92 NSCLC -88% | NCI-H522 lung -67.2% | A549/ATCC NSCLC -9.66% | 786-0 renal -87.7% | COLO 205 colon -74.2% | DU-145 prostate -94.6% | K-562 leukemia -37.1% | MALME-3M melanoma -69.9% | MDA-MB-231 breast -80.6% | RXF 393 renal -86.2% | SF-268 CNS -84.8% | SF-295 CNS -91.9% | SF-539 CNS -90% | UACC-257 melanoma -78% | M14 melanoma -83%

Clc1nccc2c(-c3csc(-c4c[nH]c5ccc(Br)cc45)n3)c[nH]c12
active: HOP-62 NSCLC 7.78% | NCI-H460 lung -5.23% | HOP-92 NSCLC 6.84% | NCI-H522 lung 1.55% | 786-0 renal -68.2% | COLO 205 colon 7.99% | K-562 leukemia 3.99% | MALME-3M melanoma 8.43% | RXF 393 renal -14.8% | SF-295 CNS -10.3% | UACC-257 melanoma -48.9% | M14 melanoma -34.3%
inactive: NCI-H23 lung 31.9% | NCI-H226 lung 33.6% | NCI-H322M lung 70.4% | A549/ATCC NSCLC 15.1% | DU-145 prostate 29% | MDA-MB-231 breast 14.4% | SF-268 CNS 55.6% | SF-539 CNS 15.3%

COc1ccc(-c2ccc(-c3ccc(C(=N)N)cn3)s2)cc1Cl
active: NCI-H23 lung -57.5% | NCI-H322M lung -97.1% | HOP-62 NSCLC -50.5% | NCI-H460 lung -93% | HOP-92 NSCLC -76.8% | NCI-H522 lung -44.2% | A549/ATCC NSCLC -58.2% | 786-0 renal -61.3% | COLO 205 colon -51.7% | DU-145 prostate -47% | K-562 leukemia -47.8% | MALME-3M melanoma -88% | MDA-MB-231 breast -77.9% | SF-268 CNS -30.5% | SF-295 CNS -80.9% | SF-539 CNS -93.5% | UACC-257 melanoma -60.8% | M14 melanoma -81.7%
inactive: NCI-H226 lung 88.1% | RXF 393 renal 64.5%

COc1ccc(C(c2cc(OC)c(OC)c(OC)c2)n2ccnc2)cc1O (stereo not given)
active: NCI-H460 lung 6.11% | COLO 205 colon -9.99% | K-562 leukemia 8% | RXF 393 renal -5.38% | SF-295 CNS -3.02% | SF-539 CNS 9.52% | M14 melanoma 0.908%
inactive: NCI-H23 lung 38.9% | NCI-H226 lung 68.7% | NCI-H322M lung 48.2% | HOP-62 NSCLC 29.5% | HOP-92 NSCLC 25.8% | NCI-H522 lung 12.1% | A549/ATCC NSCLC 12.8% | 786-0 renal 20% | DU-145 prostate 12.9% | MALME-3M melanoma 66.6% | MDA-MB-231 breast 34.8% | SF-268 CNS 39.6% | UACC-257 melanoma 37.8%

COc1ccc(Oc2nc(Nc3ccc(N4CCOCC4)cc3)ncc2NC(=O)c2cccc(C(F)(F)F)c2)cc1
active: NCI-H522 lung 0.64%
inactive: NCI-H23 lung 87.3% | NCI-H226 lung 81.2% | NCI-H322M lung 83.6% | HOP-62 NSCLC 94.4% | NCI-H460 lung 70.2% | HOP-92 NSCLC 76.7% | A549/ATCC NSCLC 66% | 786-0 renal 87.8% | COLO 205 colon 84.8% | DU-145 prostate 91.9% | K-562 leukemia 56% | MALME-3M melanoma 97.5% | MDA-MB-231 breast 69.1% | RXF 393 renal 65.6% | SF-268 CNS 89.5% | SF-295 CNS 85.6% | SF-539 CNS 77.3% | UACC-257 melanoma 98.2% | M14 melanoma 80.7%

COc1ccc(CN2CCc3c(Cl)nc(N)nc3C2=O)c(OC)c1
inactive: NCI-H322M lung 14.9% [100 µM] | HOP-62 NSCLC 40% [100 µM] | NCI-H522 lung 15.7% [100 µM] | A549/ATCC NSCLC 35.4% [100 µM] | 786-0 renal 19.6% [100 µM] | DU-145 prostate 20.8% [100 µM] | K-562 leukemia 14.8% [100 µM] | MALME-3M melanoma 27.8% [100 µM] | SF-295 CNS 41.6% [100 µM] | UACC-257 melanoma 25.5% [100 µM]
active: NCI-H23 lung -62.1% [100 µM] | NCI-H226 lung 5.05% [100 µM] | NCI-H460 lung 1.6% [100 µM] | HOP-92 NSCLC -15.2% [100 µM] | COLO 205 colon -48.6% [100 µM] | MDA-MB-231 breast 6.36% [100 µM] | RXF 393 renal -20.2% [100 µM] | SF-268 CNS -22.4% [100 µM] | SF-539 CNS -25.3% [100 µM] | M14 melanoma -70.8% [100 µM]
